Inconclusive results are not listed. The source made the active and inactive calls. Unless noted, the call rests on the fitted dose curve; in most records, active means well fitted curve in the direction sought with a large enough effect; inconclusive means small, poorly fitted or top-dose-only effect, or another doubt; inactive means no such curve, though single readings can be large; an effect the other way counts as inactive or inconclusive.
What was measured:
[1] = biological target: Lysosomal acid glucosylceramidase (Homo sapiens) (UniProt P04062); test: Glucocerebrosidase-p2 (AID 348; in the data active means potency below about 10 µM; further: potency means the concentration at half of the fitted maximal effect); details: purified GBA, blue fluorogenic substrate, 40 min
How it was run: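 Compounds titrated from 0.6 nM upwards against 0.2 nM enzyme in pH 5.9 citric acid/KH2PO4, taurocholate, tween-20; blue fluorogenic substrate 80 uM, 40 min room temperature, stopped and read Ex 365/Em 440 for AC50.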

[2] = AP1 Signaling Pathway (AID 357; active means well fitted curve in either direction with a large enough effect, not every such curve was filed as active;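 further: ME-180 reporter cells stimulated with EGF at its EC50 level; on the % scale 0 is the no-effect control and ±100 the full control effect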); details: ME-180 (cervical carcinoma) AP-1-bla reporter, EGF-induced, beta-lactamase ratio, 5 h; at 7.69 µM (top of the series) unless noted
How it was run: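 AP-1-bla ME-180 cells, Opti-MEM + 0.5% dialyzed FBS, plated overnight 37 °C. Cpd titration + EC50 EGF, 5 h 37 °C. CCF4 2.5 h RT; ex 405, em 460/530 ratio → %activity, AC50.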

[3] = biological target: Cytochrome P450 1A2 (Homo sapiens) (UniProt P05177); test: p450-cyp1a2 (AID 410; calls by dose curve;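 further: -100% = full effect of reference inhibitor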); details: recombinant CYP1A2, luciferin-ME demethylation, luminescence; series mostly up to 11.4 µM
How it was run: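 Human CYP1A2 (20nM) demethylated Luciferin-ME at its Km (100uM) in 100mM KPO4. After 10 min compound preincubation, NADPH regeneration ran the reaction 60 min at room temperature. Luciferin was read by luminescence, normalized to 57 uM furafylline.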

[4] = NFAT Signaling Pathway (AID 444; active means well fitted curve in either direction with a large enough effect, not every such curve was filed as active;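 further: carbachol stimulus at about its EC50 of 1 µM final; on the % scale 0 is the no-effect control and ±100 the full control effect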); details: Jurkat NFAT-bla M1, carbachol, beta-lactamase ratio, 5 h; at 7.69 µM (top of the series) unless noted
How it was run: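 Jurkat cells with NFAT-driven β-lactamase reporter and co-expressed M1 receptor, stimulated with carbachol (final 1 uM, ~EC50), compound titration, 5 h at 37 °C. CCF4 loaded 1 h at RT; 460/530 nm ratio gave %activity and AC50.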

[5] = biological target: Mitogen-activated protein kinase 10 (Mus musculus) (UniProt Q61831); test: JNK3 AlphaScreen Assay (AID 530; active means well fitted curve in either direction with a large enough effect, not every such curve was filed as active;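 further: kinase came from lysate of stimulated human HepG2 cells; signal reports phosphorylation of biotinylated GST-cJun 1-79 at Ser73 with 10 µM ATP; on the % scale 0 is the no-effect control and ±100 the full control effect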); details: JNK3 lysate, c-Jun phosphorylation; series mostly up to 11.4 µM
How it was run: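 qHTS format: compounds tested as titrations against IL-1beta/TNF-alpha-activated HepG2 lysate JNK3 with biotin-GST-cJun substrate and 10 uM ATP at room temperature. Loss of anti-phospho-cJun AlphaScreen signal indicates inhibition.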

[6] = biological target: ATP-dependent 6-phosphofructokinase (Trypanosoma brucei brucei) (UniProt O15648); test: qHTS Assay to Find Inhibitors of T. brucei phosphofructokinase: hit validation (AID 492961);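 further: luminescence reports ADP formed as PFK phosphorylates fructose-6-phosphate with ATP; on the % scale 0 is the no-effect control and ±100 the full control effect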; details: T. brucei PFK, ADP-Glo luminescence; series mostly up to 51.4 µM
How it was run: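 Inhibition of parasite PFK is measured as reduced ADP formation, quantified via luciferase after ATP depletion. Assay used 0.1 mM ATP, 0.5 mM F6P, 1.25 nM enzyme, 45 min incubation.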

[7] = biological target: Ubiquitin carboxyl-terminal hydrolase 1 (Homo sapiens) (UniProt O94782); test: Inhibitors of USP1/UAF1: Pilot qHTS (AID 504865); details: purified USP1/UAF1, Ub-rhodamine cleavage fluorescence; series mostly up to 114 µM;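 further: rhodamine fluorescence freed from ubiquitin-rhodamine substrate followed over time; top concentration of the series differs between compounds; on the % scale 0 is the no-effect control and ±100 the full control effect; nearly all actives have a fitted effect of over 35% in size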
How it was run: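 In 50mM HEPES pH 7.8 containing 0.5mM EDTA, 1mM TCEP, 0.1 mg/ml BSA and 0.01% Tween-20, 1nM USP1/UAF1 is exposed to compound for 15 min, then Ub-Rho (150nM final) is added and fluorescence is read over time.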

[8] = biological target: Luciferin 4-monooxygenase (Photinus pyralis) (UniProt P08659); test: Biochemical firefly luciferase enzyme assay for NPC (AID 624030);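 further: purified P. pyralis luciferase at 10 nM with luciferin and ATP substrate; 0% = DMSO and -100% = full luciferase inhibition by PTC124 control; nearly all actives have a fitted effect of over 70% in size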; details: purified P. pyralis luciferase, luminescence, 5 min; series mostly up to 58.6 µM
How it was run: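 Purified P. pyralis luciferase at 10 nM in 50 mM Tris Acetate (final), luminescence read within 5 minutes of enzyme addition to compounds. Activity normalised to PTC124 versus DMSO; concentration-response curves classed by r2, magnitude and activity.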

[9] = S16 Schwann cell viability assay (CellTiter-Glo assay) (AID 624031); details: S16 rat Schwann cells viability, 24 h; series mostly up to 57.5 µM;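 further: cellular ATP luminescence as a viability measure; plate controls were DMSO-treated cells for no effect and cell-free wells for full effect; nearly all actives have a fitted effect of over 70% in size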
How it was run: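 Native S16 rat Schwann cells, 500-750 cells/well in DMEM with 10% FBS, dosed with compound after overnight culture and incubated 24h at 37 degree Celsius/5% CO2. Viability by CellTiter-Glo luminescence; % activity normalized to no-cell wells and DMSO-treated cells.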

[10] = S16 Schwann cell PMP22 intronic element firefly luciferase assay (AID 624032); details: S16 rat Schwann cells, PMP22 element FLuc, 24 h; series mostly up to 57.5 µM;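 further: plate controls were DMSO for no effect and PTC124 positive control mean for full effect; nearly all actives have a fitted effect of over 30% in size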
How it was run: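 Rat S16 Schwann cells stably carrying firefly luciferase driven by a PMP22 intronic element, in 10% FBS, treated 24 h at 37 C. ONE-Glo luminescence normalized to PTC124 control and DMSO (0%); curves classed by r2, magnitude and activity.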

[11] = S16 Schwann cell PMP22 intronic element beta-lactamase assay (AID 624044; calls by dose curve;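 further: 0% = DMSO and -100% = potassium clavulanate positive control; nearly all actives have a fitted effect of over 15% in size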); details: S16 rat Schwann cells, PMP22 element beta-lactamase FRET, 24 h; series mostly up to 38.3 µM
How it was run: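 Rat S16 Schwann cells with beta-Lac driven by a PMP22 intronic element, compound-treated 24 h at 37 °C. LiveBLAzer FRET B/G read: 460 nm normalized to potassium clavulanate vs DMSO; 535 nm FRET as viability; concentration-effect curves classified.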

[12] = qHTS profiling for inhibitors of Plasmodium falciparum proliferation (AID 504749);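 further: 0% = DMSO vehicle and full inhibition = artemisinin control; nearly all actives have a fitted effect of over 60% in size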; details: P. falciparum in erythrocytes, SYBR Green DNA, 72 h, at 28.7 µM (top of the series)
How it was run: (§1)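 Readout was DNA-dye fluorescence from lysed cultures, ex 485/em 535 nm. Parasitized red cells had grown 72 h with compound; data scaled between 0.29 uM artemisinin and DMSO wells and corrected using vehicle-only plates.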

3D7 = test: as above; details: P. falciparum in erythrocytes, SYBR Green DNA, 72 h; series mostly up to 28.7 µM
How it was run: as §1

AA1029 = test: as above; details: P. falciparum in erythrocytes, SYBR Green DNA, 72 h; series mostly up to 28.7 µM
How it was run: as §1

AS120 = test: as above; details: P. falciparum in erythrocytes, SYBR Green DNA, 72 h; series mostly up to 28.7 µM
How it was run: as §1

ATS189 = test: as above; details: P. falciparum in erythrocytes, SYBR Green DNA, 72 h; series mostly up to 28.7 µM
How it was run: as §1

ATS95 = test: as above; details: P. falciparum in erythrocytes, SYBR Green DNA, 72 h; series mostly up to 28.7 µM
How it was run: as §1

C2A = test: as above; details: P. falciparum in erythrocytes, SYBR Green DNA, 72 h; series mostly up to 28.7 µM
How it was run: as §1

CP185 = test: as above; details: P. falciparum in erythrocytes, SYBR Green DNA, 72 h; series mostly up to 28.7 µM
How it was run: as §1

CP191 = test: as above; details: P. falciparum in erythrocytes, SYBR Green DNA, 72 h; series mostly up to 28.7 µM
How it was run: as §1

CP192 = test: as above; details: P. falciparum in erythrocytes, SYBR Green DNA, 72 h; series mostly up to 28.7 µM
How it was run: as §1

CP194 = test: as above; details: P. falciparum in erythrocytes, SYBR Green DNA, 72 h; series mostly up to 28.7 µM
How it was run: as §1

CP201 = test: as above; details: P. falciparum in erythrocytes, SYBR Green DNA, 72 h; series mostly up to 28.7 µM
How it was run: as §1

CP203 = test: as above; details: P. falciparum in erythrocytes, SYBR Green DNA, 72 h; series mostly up to 28.7 µM
How it was run: as §1

CP211 = test: as above; details: P. falciparum in erythrocytes, SYBR Green DNA, 72 h; series mostly up to 28.7 µM
How it was run: as §1

CP215 = test: as above; details: P. falciparum in erythrocytes, SYBR Green DNA, 72 h; series mostly up to 28.7 µM
How it was run: as §1

CP217 = test: as above; details: P. falciparum in erythrocytes, SYBR Green DNA, 72 h; series mostly up to 28.7 µM
How it was run: as §1

CP237 = test: as above; details: P. falciparum in erythrocytes, SYBR Green DNA, 72 h; series mostly up to 28.7 µM
How it was run: as §1

CP238 = test: as above; details: P. falciparum in erythrocytes, SYBR Green DNA, 72 h; series mostly up to 28.7 µM
How it was run: as §1

CP247 = test: as above; details: P. falciparum in erythrocytes, SYBR Green DNA, 72 h; series mostly up to 28.7 µM
How it was run: as §1

CP250 = test: as above; details: P. falciparum in erythrocytes, SYBR Green DNA, 72 h; series mostly up to 28.7 µM
How it was run: as §1

CP252 = test: as above; details: P. falciparum in erythrocytes, SYBR Green DNA, 72 h; series mostly up to 28.7 µM
How it was run: as §1

CP256 = test: as above; details: P. falciparum in erythrocytes, SYBR Green DNA, 72 h; series mostly up to 28.7 µM
How it was run: as §1

CP260 = test: as above; details: P. falciparum in erythrocytes, SYBR Green DNA, 72 h; series mostly up to 28.7 µM
How it was run: as §1

Sequence of Lysosomal acid glucosylceramidase (Homo sapiens) (P04062 whole entry, looked up): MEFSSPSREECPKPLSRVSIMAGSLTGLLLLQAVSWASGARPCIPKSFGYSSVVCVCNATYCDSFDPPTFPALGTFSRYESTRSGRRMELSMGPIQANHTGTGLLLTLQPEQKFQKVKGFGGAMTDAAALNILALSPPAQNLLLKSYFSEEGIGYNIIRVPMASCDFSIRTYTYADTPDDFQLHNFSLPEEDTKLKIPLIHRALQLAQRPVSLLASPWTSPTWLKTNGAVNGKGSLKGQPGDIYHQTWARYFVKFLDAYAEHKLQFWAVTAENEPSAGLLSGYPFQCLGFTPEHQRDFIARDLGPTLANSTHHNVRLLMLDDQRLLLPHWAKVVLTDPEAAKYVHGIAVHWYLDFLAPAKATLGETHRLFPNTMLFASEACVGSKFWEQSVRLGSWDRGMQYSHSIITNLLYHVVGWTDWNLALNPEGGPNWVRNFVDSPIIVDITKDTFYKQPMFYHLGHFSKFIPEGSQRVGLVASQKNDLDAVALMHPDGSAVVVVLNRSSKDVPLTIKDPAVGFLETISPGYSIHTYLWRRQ
Sequence of Ubiquitin carboxyl-terminal hydrolase 1 (Homo sapiens) (O94782 whole entry, looked up): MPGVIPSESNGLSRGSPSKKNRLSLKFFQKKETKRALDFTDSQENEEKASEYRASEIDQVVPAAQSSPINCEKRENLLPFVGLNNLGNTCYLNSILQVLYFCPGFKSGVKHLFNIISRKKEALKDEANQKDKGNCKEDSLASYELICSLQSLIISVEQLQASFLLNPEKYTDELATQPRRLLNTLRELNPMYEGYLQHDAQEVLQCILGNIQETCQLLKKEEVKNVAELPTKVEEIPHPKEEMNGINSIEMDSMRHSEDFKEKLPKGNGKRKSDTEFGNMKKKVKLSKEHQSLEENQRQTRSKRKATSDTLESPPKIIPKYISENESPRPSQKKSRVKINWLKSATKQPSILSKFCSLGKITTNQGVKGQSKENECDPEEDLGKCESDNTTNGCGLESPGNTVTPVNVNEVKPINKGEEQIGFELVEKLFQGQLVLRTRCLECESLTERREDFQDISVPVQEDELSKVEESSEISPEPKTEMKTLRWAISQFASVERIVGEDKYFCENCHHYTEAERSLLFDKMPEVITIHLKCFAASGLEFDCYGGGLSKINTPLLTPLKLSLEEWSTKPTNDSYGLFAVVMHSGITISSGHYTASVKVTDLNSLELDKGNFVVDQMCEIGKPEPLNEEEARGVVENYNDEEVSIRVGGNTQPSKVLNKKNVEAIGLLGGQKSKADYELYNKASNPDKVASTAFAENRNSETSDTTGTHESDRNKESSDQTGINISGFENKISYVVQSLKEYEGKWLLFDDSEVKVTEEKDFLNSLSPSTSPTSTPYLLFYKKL
Sequence of Luciferin 4-monooxygenase (Photinus pyralis) (P08659 whole entry, looked up): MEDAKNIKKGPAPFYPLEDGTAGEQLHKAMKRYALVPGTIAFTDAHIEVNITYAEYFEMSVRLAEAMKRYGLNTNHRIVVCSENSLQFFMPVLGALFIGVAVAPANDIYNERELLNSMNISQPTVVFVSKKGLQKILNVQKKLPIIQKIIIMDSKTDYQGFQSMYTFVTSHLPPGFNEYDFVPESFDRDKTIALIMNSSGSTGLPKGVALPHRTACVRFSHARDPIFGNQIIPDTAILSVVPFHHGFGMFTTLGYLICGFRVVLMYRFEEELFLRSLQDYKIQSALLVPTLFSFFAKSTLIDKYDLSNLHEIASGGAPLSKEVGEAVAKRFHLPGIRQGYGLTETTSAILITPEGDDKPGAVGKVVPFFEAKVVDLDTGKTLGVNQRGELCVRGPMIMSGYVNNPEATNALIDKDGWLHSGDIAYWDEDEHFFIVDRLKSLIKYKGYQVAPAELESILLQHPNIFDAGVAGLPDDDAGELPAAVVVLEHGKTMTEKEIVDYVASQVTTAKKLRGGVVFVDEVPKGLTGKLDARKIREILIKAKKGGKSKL
Sequence of ATP-dependent 6-phosphofructokinase (Trypanosoma brucei brucei) (O15648 whole entry, looked up): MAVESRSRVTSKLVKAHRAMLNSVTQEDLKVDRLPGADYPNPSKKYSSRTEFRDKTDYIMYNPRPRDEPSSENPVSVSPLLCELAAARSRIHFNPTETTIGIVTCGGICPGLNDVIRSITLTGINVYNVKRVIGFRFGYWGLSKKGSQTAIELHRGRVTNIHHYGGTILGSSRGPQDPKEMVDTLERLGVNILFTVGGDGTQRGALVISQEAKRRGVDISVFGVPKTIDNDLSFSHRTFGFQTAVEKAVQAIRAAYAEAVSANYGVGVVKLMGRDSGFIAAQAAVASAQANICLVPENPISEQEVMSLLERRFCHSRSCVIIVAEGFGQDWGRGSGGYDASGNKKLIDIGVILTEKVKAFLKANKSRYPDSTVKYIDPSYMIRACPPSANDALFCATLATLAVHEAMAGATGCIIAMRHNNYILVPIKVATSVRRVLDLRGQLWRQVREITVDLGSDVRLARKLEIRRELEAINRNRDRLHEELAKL
Sequence of Cytochrome P450 1A2 (Homo sapiens) (P05177 whole entry, looked up): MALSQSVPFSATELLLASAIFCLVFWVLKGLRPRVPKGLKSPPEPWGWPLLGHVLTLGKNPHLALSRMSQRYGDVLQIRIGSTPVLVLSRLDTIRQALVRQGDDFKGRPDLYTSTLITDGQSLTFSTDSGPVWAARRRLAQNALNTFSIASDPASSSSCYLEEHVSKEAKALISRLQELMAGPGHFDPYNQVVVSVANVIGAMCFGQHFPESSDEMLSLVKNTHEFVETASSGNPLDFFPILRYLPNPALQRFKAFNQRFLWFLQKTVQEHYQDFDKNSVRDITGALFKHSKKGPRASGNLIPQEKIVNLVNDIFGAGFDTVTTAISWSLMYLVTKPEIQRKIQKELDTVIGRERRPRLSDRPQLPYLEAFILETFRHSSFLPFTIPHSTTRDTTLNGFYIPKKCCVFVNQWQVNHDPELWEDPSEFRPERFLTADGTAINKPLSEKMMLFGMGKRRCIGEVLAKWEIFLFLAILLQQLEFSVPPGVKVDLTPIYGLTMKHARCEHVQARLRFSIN

CC1(C)[C@@H]2CC[C@]1(C)[C@@H](OC(=O)CSC#N)C2
inactive: Potency [1] > 11.4 µM | activity change, negative = inhibition [2] -4% | activity change, negative = inhibition [3] -18.3% [at 2.29 µM] | activity change, negative = inhibition [4] 18.3% | Potency [5] | outcome [6] | Potency [7] | outcome [8] | Potency [9] | Potency [10] | outcome [11] | activity, negative = inhibition ([12]; parasite line A) -6.1% | activity, negative = inhibition ([12]; parasite line B) -5.42% | Potency (3D7) | Potency (AA1029) | Potency (AS120) | Potency (ATS189) | Potency (ATS95) | Potency (C2A) | Potency (CP185) | Potency (CP191) | Potency (CP192) | Potency (CP194) | Potency (CP201) | Potency (CP203) | Potency (CP211) | Potency (CP215) | Potency (CP217) | Potency (CP237) | Potency (CP238) | Potency (CP247) | Potency (CP250) | Potency (CP252) | Potency (CP256) | Potency (CP260)

From PubChem BioAssay (NCATS)
